The text below walks through data of PubChem BioAssay (EPA / NIEHS).

Read-out in assay [1]: Tissue Factor, F3 (gene 2152)
The experiment in a line: BSK_CASM3C_TissueFactor: BioMAP Diversity Plus: CASM3C Assay for Tissue Factor Biomarker Activity (AID 2283052).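 Also: cell surface tissue factor protein level read by ELISA.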 Particulars: primary human coronary artery smooth muscle cells; actives raise or lower the signal.

Read-out in assay [2]: Interferon-gamma inducible Protein 10 (IP10), CXCL10 (gene 3627)
Description: BSK_hDFCGF_IP10: BioMAP Diversity Plus: hDFCGF Assay for Interferon-gamma inducible Protein 10 (IP10) Biomarker Activity (AID 2283053). Conditions: primary human foreskin fibroblasts; actives raise or lower the signal. In a few lines: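 Chemical-treated human skin fibroblasts (primary) were sampled at 24 h for IP-10 by ELISA. Both increases and decreases relative to DMSO were scored.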

Read-out in assay [3]: Urokinase-type plasminogen activator receptor (uPAR), PLAUR (gene 5329)
Description: BSK_CASM3C_uPAR: BioMAP Diversity Plus: CASM3C Assay for Urokinase-type plasminogen activator receptor (uPAR) Biomarker Activity (AID 2283054).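 Also: cell-surface uPAR protein level quantified by ELISA.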 Particulars: primary human coronary artery smooth muscle cells; actives raise or lower the signal.

Read-out in assay [4]: Vascular cell adhesion molecule 1 (VCAM1), VCAM1 (gene 7412)
The experiment in a line: BSK_CASM3C_VCAM1: BioMAP Diversity Plus: CASM3C Assay for Vascular cell adhesion molecule 1 (VCAM1) Biomarker Activity (AID 2283055).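 Also: VCAM-1 protein level quantified by ELISA on the cells.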 Particulars: primary human coronary artery smooth muscle cells; actives raise or lower the signal.

Read-out in assay [5]: Collagen III, COL3A1 (gene 1281)
The experiment in a line: BSK_hDFCGF_CollagenIII: BioMAP Diversity Plus: hDFCGF Assay for Collagen III Biomarker Activity (AID 2283056). Conditions: primary human foreskin fibroblasts; actives raise or lower the signal. In a few lines:
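hDFCGF primary human dermal fibroblasts; 24 h chemical exposure; collagen III by ELISA; bidirectional curve fit vs DMSO baseline (gain or loss of signal).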

Read-out in assay [6]: Epidermal growth factor receptor (EGFR), EGFR (gene 1956)
Description: BSK_hDFCGF_EGFR: BioMAP Diversity Plus: hDFCGF Assay for Epidermal growth factor receptor (EGFR) Biomarker Activity (AID 2283057). Particulars: primary human foreskin fibroblasts; actives raise or lower the signal. In a few lines:
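Cell-based multiplexed assay in primary human foreskin fibroblasts. EGFR is read by ELISA 24 h after treatment and compared with DMSO controls.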

The nature of assay [7]: BSK_hDFCGF_Proliferation: Cell Proliferation Assessment in the BioMAP Diversity Plus: hDFCGF Assay (AID 2283059).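 Also: curves fitted for both rise and fall of signal versus DMSO baseline.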 Conditions: primary human foreskin fibroblasts. In a few lines: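 Steps: dose primary human dermal fibroblasts (foreskin); […] fix in 10% TCA; stain with 0.1% SRB; read 560 nm; fit gain or loss of signal against DMSO.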
Read-out in assay [8]: Macrophage colony-stimulating factor (MCSF), CSF1 (gene 1435)
The experiment in a line: BSK_hDFCGF_MCSF: BioMAP Diversity Plus: hDFCGF Assay for Macrophage colony-stimulating factor (MCSF) Biomarker Activity (AID 2283060). Conditions: primary human foreskin fibroblasts; actives raise or lower the signal. In outline:
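ELISA read-out of M-CSF in human dermal foreskin fibroblast cultures, 24 h after chemical dosing; gain or loss of signal fitted bidirectionally relative to DMSO baseline.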

Assay [9] is described as follows: BSK_hDFCGF_SRB: Viability Assessment in the BioMAP Diversity Plus: hDFCGF Assay (AID 2283061).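 Also: cells exposed to compound for 24 h before the read.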 Conditions: primary human foreskin fibroblasts. In a few lines:
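Primary human foreskin fibroblasts; 24 h post-dose; fixed 10% TCA, stained 0.1% SRB, A560 read; total protein as overt cytotoxicity measure; curves fit bidirectionally vs DMSO control.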

Read-out in assay [10]: Interleukin-8 (IL8), CXCL8 (gene 3576)
The experiment in a line: BSK_hDFCGF_IL8: BioMAP Diversity Plus: hDFCGF Assay for Interleukin-8 (IL8) Biomarker Activity (AID 2283058). Particulars: primary human foreskin fibroblasts; actives raise or lower the signal. In outline: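 ELISA read-out of IL-8 from primary human foreskin fibroblast cultures taken 24 h after dosing; values are bidirectional fits relative to DMSO vehicle.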

The source made the active and inactive calls. The calls were made as follows: active = hit-call score of the fitted dose curve at least 0.9, where 1 is the maximum; inactive = score below 0.9.

For orientation: AC50 means the concentration giving half of the maximal activity seen. Turning to `CCN(Cc1c(F)cccc1Cl)c1c([N+](=O)[O-])cc(C(F)(F)F)cc1[N+](=O)[O-]`, the result in assay [1], in assay [4], in [5], in assay [6], in [8] and in assay [9] was inactive. For the same compound, the results for the AC50 in assay [2], in [3] and in [7] were 30.6 µM (active), 13.2 µM (active) and 4.89 µM (active), respectively.

With `CCNc1nc(N)nc(Cl)n1`, the result in assay [1], in assay [2], in assay [3], in [4], in assay [5] and in [6] was inactive. The outcome in assay [7], in [8] and in assay [9] was inactive.

In the case of `CCCCCOC(=O)COc1cc(N2C(=O)C3=C(CCCC3)C2=O)c(F)cc1Cl`, the result in [1], in [3], in [6] and in [9] was inactive. In addition, the AC50 in assay [2] is 17.9 µM (active); in [4] it was 5.55 µM (active); in assay [5] it was 15.4 µM (active); in assay [7], 22.7 µM (active); in assay [8] it was 20 µM (active).

With `CCC(C)OC(=O)N1CCCCC1CCO` (stereo not given), the result in assay [1], in assay [2], in assay [3], in assay [4], in assay [5] and in [6] was inactive. Also, the outcome in [7], in assay [8] and in assay [9] was inactive.

With `CCCN(CCC)C(=O)SCC`, the outcome in assay [1], in assay [2], in assay [3], in assay [4], in [5] and in [6] was inactive. Besides, the result in assay [7], in [8] and in assay [9] was inactive.

Turning to `COc1c(Cl)ccc(Cl)c1C(=O)O`, the outcome in assay [1], in [2], in assay [3], in assay [4], in assay [5] and in [6] was inactive. For the same compound, the result in [7], in assay [8] and in assay [9] was inactive.

Consider `CC(=O)[C@H]1CC[C@H]2[C@@H]3CCC4=CC(=O)CC[C@]4(C)[C@H]3CC[C@]12C`, for which the result in assay [1], in assay [2], in [3], in assay [4], in [6] and in assay [8] was inactive. The result in [9] was inactive. The figures for the AC50 in [5] and in assay [7] were 24 µM (active) and 14.7 µM (active), respectively.

As for `COC(=O)c1ccc(CNS(C)(=O)=O)cc1S(=O)(=O)NC(=O)Nc1nc(OC)cc(OC)n1`, the result in [1], in assay [2], in assay [3], in assay [4], in assay [5] and in assay [6] was inactive. For the same compound, the result in assay [7], in assay [8] and in assay [9] was inactive.

With `CCOC(=O)C(C)Oc1ccc(Oc2cnc3cc(Cl)ccc3n2)cc1` (stereo not given), the outcome in assay [1], in assay [2], in assay [3], in [5], in [6] and in assay [10] was inactive. For the same compound, the result in [8] and in assay [9] was inactive. Also, the AC50 in assay [7] is 30.6 µM (active).

Regarding `O=C(c1ccccc1)C1CCCCC1`, the outcome in [1], in [2], in [3], in [4], in [5] and in assay [6] was inactive. Besides, the result in assay [7], in [8] and in [9] was inactive.

On to `O=C(Nc1ccc([N+](=O)[O-])cc1Cl)c1cc(Cl)ccc1O`, for which the outcome in [1], in assay [4] and in [10] was inactive. Besides, the AC50 in assay [2] is 0.148 µM (active); in [3], 0.148 µM (active); in [5], 0.148 µM (active); in assay [7], 0.148 µM (active); in assay [8] it was 0.912 µM (active); in assay [9], 0.063 µM (active).

With `CC(=O)S[C@@H]1CC2=CC(=O)CC[C@]2(C)[C@H]2CC[C@@]3(C)[C@@H](CC[C@@]34CCC(=O)O4)[C@H]12`, the outcome in [1], in assay [3], in assay [5] and in [6] was inactive. Besides, the AC50 in assay [2] is 29.9 µM (active); in [4], 16.8 µM (active); in assay [7], 20 µM (active); in assay [8] it was 10.6 µM (active); in [9] it was 26.7 µM (active).

Take `CC(C)CCCCCCc1ccc(O)cc1`: the AC50 in assay [1] is 26.9 µM (active); in assay [2], 9.75 µM (active); in assay [3], 31.8 µM (active); in [4], 33.8 µM (active); in assay [5], 9.95 µM (active); in assay [6], 12.2 µM (active). Further, the AC50 in assay [7] was 7.24 µM (active); in assay [8], 8.61 µM (active); in assay [9] it was 10.2 µM (active).

On to `c1ccc2[nH]c(-c3cscn3)nc2c1`, for which the result in assay [1], in assay [2], in assay [3], in assay [4], in assay [5] and in assay [6] was inactive. Further, the outcome in assay [7], in assay [8] and in [9] was inactive.

For the compound `COC(=O)c1ccccc1C(=O)O`, the result in assay [1], in assay [3], in assay [4], in assay [5], in assay [6] and in [7] was inactive. The outcome in assay [8] and in assay [9] was inactive. Moreover, in assay [2], the AC50 is 31.5 µM (active).
